According to PubChem BioAssay AID1572 (National Center for Advancing Translational Sciences (NCATS), 2009):
Results filed as inconclusive are left out. A number with no mark means an inactive call. Calls come from the whole dose curve; as a rule, active = well fitted curve in either direction with a large enough effect; inconclusive = small, poorly fitted or top-dose-only effect; inactive = flat fitted curve, though single readings scatter.

Assay: Total Fluorescence Confirmation Counterscreen for Inhibitors of the Interaction of Thyroid Hormone Receptor and Steroid Receptor Coregulator 2
Details: Texas Red total fluorescence, TRbeta/SRC2 FP artifact counterscreen; series mostly up to 92.2 µM; total fluorescence change, both ways: at the top concentration
In short: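 Flags fluorescent or light-absorbing compounds: after 5 hr at ambient temperature, 0.6 uM TRbeta LBD plus 20 nM SRC2 Texas Red (1uM T3, 5% DMSO) read at 555/632 nm; TF = S + 2P from parallel and perpendicular channels.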

Structure (SMILES)	total fluorescence change, both ways
CN1c2ccccc2C(C)(C)C12C=Nc1c(cc(N3CCOCC3)c3ccccc13)O2 (centres undefined)	2.92%
Cc1c(C#N)c(O)n(CCO)c(=O)c1N=Nc1ccc2c(c1)COC2=O	-2.59%
Cc1[nH][nH]c(=O)c1C(c1ccc(-c2ccc(Cl)c(Cl)c2)o1)c1c(C)[nH][nH]c1=O	2.21%
COc1ccc(CN2C(=O)Cc3c2nc(N)c2c(N)nc(N4CCCCC4)c(C#N)c32)cc1	1.08%
C=CCNC(=O)/C(C#N)=C/c1c(C)nn(-c2ccc(Cl)cc2)c1Cl	4.25%
CCCCCCN=CC1=C(O)CC(C)(C)CC1=O	3.03%
COc1ccc2ccc3c(c2c1)N=CC1(O3)N(C)c2ccccc2C1(C)C (centres undefined)	2.19%
C/C(=C\C(=O)c1ccccc1)Nc1ccc(O)cc1	0.528%
CCOC(=O)C(NC(=O)Nc1ccc(O)cc1)(c1ccccc1)C(F)(F)F (centres undefined)	6.83%
